Source: the supplement of paper PMC10849652
Of roughly 7,900 targets only a part is listed; those with a hit were picked by preference. About 0.6% of all pairs of compound and target were hits.

Compound: CC(C)C1=C2N=C(C=C(N2N=C1)NCC3=CC=CC=C3)NCCCCCCN
Assay: log2 fold change, soluble protein after heating vs DMSO (PISA); higher = thermal stabilisation; K562 cells, 10 uM, 30 min; active = over 0.2 and 3.5 SD of the protein, either way, in both replicates (recomputed)
Method in brief: (§1)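 Soluble protein was defined as the supernatant after 21,000xg for 90 min. It came from K562 cells at 2×10^6 cells/mL given 10 μM compound for 30 min, heated in aliquots for 3 min across 48°C-58°C, pooled, and extracted in PBS with 0.5% NP-40 at 4°C, and was quantified by TMTpro 16plex LC-MS/MS with equalised channel sums. Thermal stability against control samples, from duplicates, is reported as log2 fold change.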

Chain of UniProt Q9UP52 (Q9UP52 whole entry, looked up): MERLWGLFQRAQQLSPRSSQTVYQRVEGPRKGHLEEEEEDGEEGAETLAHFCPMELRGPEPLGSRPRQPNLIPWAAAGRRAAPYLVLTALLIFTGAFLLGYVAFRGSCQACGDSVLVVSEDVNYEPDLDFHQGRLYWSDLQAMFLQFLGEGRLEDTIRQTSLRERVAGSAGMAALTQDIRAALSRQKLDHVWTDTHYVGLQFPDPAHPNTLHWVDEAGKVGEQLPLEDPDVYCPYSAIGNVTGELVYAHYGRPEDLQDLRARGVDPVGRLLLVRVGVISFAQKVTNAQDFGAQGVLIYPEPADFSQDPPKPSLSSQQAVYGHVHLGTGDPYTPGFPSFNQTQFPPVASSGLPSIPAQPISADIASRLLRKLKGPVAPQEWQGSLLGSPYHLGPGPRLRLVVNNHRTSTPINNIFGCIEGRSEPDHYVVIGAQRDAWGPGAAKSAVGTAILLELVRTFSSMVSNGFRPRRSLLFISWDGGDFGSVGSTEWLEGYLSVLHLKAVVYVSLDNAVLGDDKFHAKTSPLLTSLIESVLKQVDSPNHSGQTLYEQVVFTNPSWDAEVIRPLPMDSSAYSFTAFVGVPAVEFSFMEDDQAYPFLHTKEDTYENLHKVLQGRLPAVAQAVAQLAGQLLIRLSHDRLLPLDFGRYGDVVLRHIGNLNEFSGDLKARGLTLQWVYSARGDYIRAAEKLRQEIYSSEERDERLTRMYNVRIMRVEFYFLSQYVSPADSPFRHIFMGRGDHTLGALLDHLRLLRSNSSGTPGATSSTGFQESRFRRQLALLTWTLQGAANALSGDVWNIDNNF
Chain of UniProt Q92536 (Q92536 whole entry, looked up): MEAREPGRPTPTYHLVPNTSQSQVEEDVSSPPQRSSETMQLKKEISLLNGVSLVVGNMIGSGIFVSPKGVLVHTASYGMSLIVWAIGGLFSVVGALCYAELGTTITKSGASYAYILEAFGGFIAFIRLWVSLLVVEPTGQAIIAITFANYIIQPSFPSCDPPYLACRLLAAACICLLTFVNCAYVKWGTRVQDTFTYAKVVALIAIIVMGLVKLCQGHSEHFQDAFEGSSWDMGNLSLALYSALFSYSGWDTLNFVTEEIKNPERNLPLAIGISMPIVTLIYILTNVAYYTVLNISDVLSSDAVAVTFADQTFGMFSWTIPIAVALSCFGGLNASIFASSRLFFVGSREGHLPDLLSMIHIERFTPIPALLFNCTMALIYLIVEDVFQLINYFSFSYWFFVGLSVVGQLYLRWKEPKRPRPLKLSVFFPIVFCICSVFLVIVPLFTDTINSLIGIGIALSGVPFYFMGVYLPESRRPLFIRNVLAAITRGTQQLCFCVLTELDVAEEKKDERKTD
Chain of UniProt P51692 (P51692 whole entry, looked up): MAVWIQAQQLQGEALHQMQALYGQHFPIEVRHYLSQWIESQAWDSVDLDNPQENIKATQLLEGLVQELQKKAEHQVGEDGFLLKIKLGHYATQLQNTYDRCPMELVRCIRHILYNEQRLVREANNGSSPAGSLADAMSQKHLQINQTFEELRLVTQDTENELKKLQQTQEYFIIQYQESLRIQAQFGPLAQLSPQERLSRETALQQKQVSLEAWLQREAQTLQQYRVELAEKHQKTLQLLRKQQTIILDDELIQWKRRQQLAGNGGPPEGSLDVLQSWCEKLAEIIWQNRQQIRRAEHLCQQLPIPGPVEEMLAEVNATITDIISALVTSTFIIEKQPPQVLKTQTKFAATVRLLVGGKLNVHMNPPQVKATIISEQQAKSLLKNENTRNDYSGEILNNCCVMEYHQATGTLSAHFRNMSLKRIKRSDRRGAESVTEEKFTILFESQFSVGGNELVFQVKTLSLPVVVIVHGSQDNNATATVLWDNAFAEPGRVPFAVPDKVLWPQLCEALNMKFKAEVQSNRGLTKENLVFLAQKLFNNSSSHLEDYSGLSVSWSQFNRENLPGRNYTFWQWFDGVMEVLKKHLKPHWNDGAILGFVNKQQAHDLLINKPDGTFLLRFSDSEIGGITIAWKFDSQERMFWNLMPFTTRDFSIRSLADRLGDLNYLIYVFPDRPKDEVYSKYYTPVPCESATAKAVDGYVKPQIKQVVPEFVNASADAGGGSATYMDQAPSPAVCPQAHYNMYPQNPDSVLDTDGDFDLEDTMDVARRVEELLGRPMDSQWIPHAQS
Chain of UniProt P42226 (P42226 whole entry, looked up): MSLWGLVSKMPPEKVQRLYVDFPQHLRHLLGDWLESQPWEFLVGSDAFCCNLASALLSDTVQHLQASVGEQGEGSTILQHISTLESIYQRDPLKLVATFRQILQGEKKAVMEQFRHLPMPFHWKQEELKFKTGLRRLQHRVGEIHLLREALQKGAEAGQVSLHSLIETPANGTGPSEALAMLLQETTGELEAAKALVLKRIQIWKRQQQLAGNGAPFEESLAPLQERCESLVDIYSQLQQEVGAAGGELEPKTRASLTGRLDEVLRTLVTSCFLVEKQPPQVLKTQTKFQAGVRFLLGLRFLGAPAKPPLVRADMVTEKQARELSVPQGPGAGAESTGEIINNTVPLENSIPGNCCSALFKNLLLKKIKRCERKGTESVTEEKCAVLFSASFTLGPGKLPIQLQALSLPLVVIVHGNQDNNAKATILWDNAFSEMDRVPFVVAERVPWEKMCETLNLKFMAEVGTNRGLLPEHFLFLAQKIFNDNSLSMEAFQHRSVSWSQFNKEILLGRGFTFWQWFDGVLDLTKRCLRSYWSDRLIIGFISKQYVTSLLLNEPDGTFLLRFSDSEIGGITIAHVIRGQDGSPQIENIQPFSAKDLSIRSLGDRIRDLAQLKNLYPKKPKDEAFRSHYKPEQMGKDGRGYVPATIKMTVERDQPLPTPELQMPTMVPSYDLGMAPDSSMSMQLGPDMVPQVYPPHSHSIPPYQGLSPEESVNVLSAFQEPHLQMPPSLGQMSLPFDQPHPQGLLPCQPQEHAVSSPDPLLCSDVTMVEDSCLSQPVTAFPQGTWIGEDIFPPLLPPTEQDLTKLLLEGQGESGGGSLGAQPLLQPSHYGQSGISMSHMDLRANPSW
Chain of UniProt Q92581 (Q92581 whole entry, looked up): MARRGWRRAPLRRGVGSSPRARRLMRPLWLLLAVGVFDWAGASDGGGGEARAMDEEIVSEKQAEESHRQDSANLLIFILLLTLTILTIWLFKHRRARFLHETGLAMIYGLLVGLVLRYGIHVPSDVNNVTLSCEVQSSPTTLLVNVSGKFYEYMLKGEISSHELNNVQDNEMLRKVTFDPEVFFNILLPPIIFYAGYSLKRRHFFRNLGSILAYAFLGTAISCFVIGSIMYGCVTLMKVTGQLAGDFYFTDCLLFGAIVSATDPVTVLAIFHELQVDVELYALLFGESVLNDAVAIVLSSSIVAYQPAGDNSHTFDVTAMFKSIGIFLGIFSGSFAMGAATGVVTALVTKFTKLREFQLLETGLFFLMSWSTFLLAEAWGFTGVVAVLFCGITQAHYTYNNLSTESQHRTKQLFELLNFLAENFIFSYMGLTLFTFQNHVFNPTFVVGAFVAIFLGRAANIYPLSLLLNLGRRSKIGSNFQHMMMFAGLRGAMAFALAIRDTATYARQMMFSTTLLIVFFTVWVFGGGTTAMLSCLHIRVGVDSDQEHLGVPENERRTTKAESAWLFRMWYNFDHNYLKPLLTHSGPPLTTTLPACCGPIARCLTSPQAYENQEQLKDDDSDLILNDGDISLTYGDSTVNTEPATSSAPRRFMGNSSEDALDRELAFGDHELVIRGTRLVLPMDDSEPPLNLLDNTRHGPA
Chain of UniProt P15907 (P15907 whole entry, looked up): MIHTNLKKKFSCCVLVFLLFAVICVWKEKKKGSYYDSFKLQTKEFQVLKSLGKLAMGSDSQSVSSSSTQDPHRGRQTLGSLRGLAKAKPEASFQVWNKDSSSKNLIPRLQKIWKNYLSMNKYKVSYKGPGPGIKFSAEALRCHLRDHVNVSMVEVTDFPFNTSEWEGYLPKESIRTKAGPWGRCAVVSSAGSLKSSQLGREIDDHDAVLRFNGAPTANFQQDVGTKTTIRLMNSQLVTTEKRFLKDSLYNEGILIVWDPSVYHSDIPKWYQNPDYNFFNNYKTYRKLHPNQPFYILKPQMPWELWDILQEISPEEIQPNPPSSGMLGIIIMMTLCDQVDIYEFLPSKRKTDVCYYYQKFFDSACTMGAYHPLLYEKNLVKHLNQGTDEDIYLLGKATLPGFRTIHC
Chain of UniProt Q8NEW0 (Q8NEW0 whole entry, looked up): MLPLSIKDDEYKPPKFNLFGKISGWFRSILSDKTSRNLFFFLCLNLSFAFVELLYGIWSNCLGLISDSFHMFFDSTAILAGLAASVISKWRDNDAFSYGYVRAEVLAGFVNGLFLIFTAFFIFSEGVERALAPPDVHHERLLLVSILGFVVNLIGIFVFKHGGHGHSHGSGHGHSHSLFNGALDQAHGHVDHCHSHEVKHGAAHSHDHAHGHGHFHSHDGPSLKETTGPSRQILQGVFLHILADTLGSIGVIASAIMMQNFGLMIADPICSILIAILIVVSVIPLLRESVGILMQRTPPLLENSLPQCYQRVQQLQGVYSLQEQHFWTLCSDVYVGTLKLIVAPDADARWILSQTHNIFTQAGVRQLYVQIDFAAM
Chain of UniProt Q9Y2H1 (Q9Y2H1 whole entry, looked up): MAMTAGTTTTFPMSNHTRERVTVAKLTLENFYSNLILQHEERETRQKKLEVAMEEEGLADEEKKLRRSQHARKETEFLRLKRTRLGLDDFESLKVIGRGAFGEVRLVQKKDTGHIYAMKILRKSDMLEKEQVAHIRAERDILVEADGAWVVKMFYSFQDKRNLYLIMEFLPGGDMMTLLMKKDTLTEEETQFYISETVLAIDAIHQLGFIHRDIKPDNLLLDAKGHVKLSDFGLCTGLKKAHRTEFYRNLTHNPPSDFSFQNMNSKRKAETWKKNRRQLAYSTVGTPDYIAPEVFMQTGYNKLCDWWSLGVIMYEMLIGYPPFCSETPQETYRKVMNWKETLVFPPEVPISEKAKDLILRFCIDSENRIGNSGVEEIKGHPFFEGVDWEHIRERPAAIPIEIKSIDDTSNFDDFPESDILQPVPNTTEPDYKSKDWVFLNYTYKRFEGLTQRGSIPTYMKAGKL

| Target | log2 fold change |
| --- | --- |
| SPPL2B (UniProt Q8TCT7) | -0.086 (inactive) |
| STK4 (UniProt Q13043) | -0.019 (inactive) |
| SMG1 (UniProt Q96Q15) | 0.007 (inactive) |
| STK38L (UniProt Q9Y2H1) | -0.148 (inactive) |
| TGFBRAP1 (UniProt Q8WUH2) | -0.424 (inactive) |
| SLC9A6 isoform 2 (UniProt Q92581) | 0.038 (inactive) |
| SLC35A1 (UniProt P78382) | 0.066 (inactive) |
| TFR2 (UniProt Q9UP52) | -0.146 (inactive) |
| TERF2IP (UniProt Q9NYB0) | -0.147 (inactive) |
| SUGP1 (UniProt Q8IWZ8) | -0.127 (inactive) |
| SURF1 (UniProt Q15526) | -0.172 (inactive) |
| STARD7 (UniProt Q9NQZ5) | -0.057 (inactive) |
| STEAP3 isoform 2 (UniProt Q658P3) | -0.011 (inactive) |
| ST6GAL1 (UniProt P15907) | -0.051 (inactive) |
| SPIRE1 (UniProt Q08AE8) | 0.181 (inactive) |
| SLC27A1 (UniProt Q6PCB7) | -0.035 (inactive) |
| SPG21 (UniProt Q9NZD8) | -0.007 (inactive) |
| SRP72 (UniProt O76094) | -0.275 (inactive) |
| SLC38A7 (UniProt Q9NVC3) | -0.751 (active) |

| Target | log2 fold change |
| --- | --- |
| SLK isoform 2 (UniProt Q9H2G2) | 0.002 (inactive) |
| TIPRL (UniProt O75663) | -0.173 (inactive) |
| STX17 (UniProt P56962) | -0.235 (inactive) |
| STIM1 (UniProt Q13586) | -0.33 (active) |
| SLC30A10 (UniProt Q6XR72) | 0.035 (inactive) |
| STK25 (UniProt O00506) | -0.02 (inactive) |
| SNUPN (UniProt O95149) | -0.034 (inactive) |
| SLC7A6 (UniProt Q92536) | 0.142 (inactive) |
| SMAD9 (UniProt O15198) | 0.005 (inactive) |
| TJP2 isoform 7 (UniProt Q9UDY2) | -0.107 (inactive) |
| SLC30A7 (UniProt Q8NEW0) | -0.186 (inactive) |
| STOM (UniProt P27105) | -0.064 (inactive) |
| STAT5B (UniProt P51692) | -0.119 (inactive) |
| SPCS2 (UniProt Q15005) | -0.01 (inactive) |
| SMAP2 (UniProt Q8WU79) | 0.02 (inactive) |
| TIAL1 isoform 2 (UniProt Q01085) | 0.106 (inactive) |
| STAT6 (UniProt P42226) | -0.058 (inactive) |
| SLC6A6 (UniProt P31641) | 0.107 (inactive) |
| SRSF2 (UniProt Q01130) | 0.03 (inactive) |

Compound: CC(C)C[C@@H](C=O)NC(=O)[C@H](CC(C)C)NC(=O)[C@H](CC(C)C)NC(=O)OCc1ccccc1
Assay: as above
Method in brief: as §1

| Target | log2 fold change |
| --- | --- |
| SPPL2B (UniProt Q8TCT7) | 0.101 (inactive) |
| STK4 (UniProt Q13043) | 0.015 (inactive) |
| SMG1 (UniProt Q96Q15) | -0.014 (inactive) |
| STK38L (UniProt Q9Y2H1) | 0.385 (inactive) |
| TGFBRAP1 (UniProt Q8WUH2) | -0.037 (inactive) |
| SLC9A6 isoform 2 (UniProt Q92581) | 0.042 (inactive) |
| SLC35A1 (UniProt P78382) | 0.007 (inactive) |
| TFR2 (UniProt Q9UP52) | 0.02 (inactive) |
| TERF2IP (UniProt Q9NYB0) | 0.058 (inactive) |
| SUGP1 (UniProt Q8IWZ8) | 0.061 (inactive) |
| SURF1 (UniProt Q15526) | 0.028 (inactive) |
| STARD7 (UniProt Q9NQZ5) | 0.028 (inactive) |
| STEAP3 isoform 2 (UniProt Q658P3) | 0.032 (inactive) |
| ST6GAL1 (UniProt P15907) | -0.009 (inactive) |
| SPIRE1 (UniProt Q08AE8) | 0.09 (inactive) |
| SLC27A1 (UniProt Q6PCB7) | -0.04 (inactive) |
| SPG21 (UniProt Q9NZD8) | 0.021 (inactive) |
| SRP72 (UniProt O76094) | 0.062 (inactive) |
| SLC38A7 (UniProt Q9NVC3) | -0.024 (inactive) |

| Target | log2 fold change |
| --- | --- |
| SLK isoform 2 (UniProt Q9H2G2) | 0.022 (inactive) |
| TIPRL (UniProt O75663) | 0.048 (inactive) |
| STX17 (UniProt P56962) | 0.028 (inactive) |
| STIM1 (UniProt Q13586) | 0.034 (inactive) |
| SLC30A10 (UniProt Q6XR72) | -0.054 (inactive) |
| STK25 (UniProt O00506) | 0.066 (inactive) |
| SNUPN (UniProt O95149) | 0.037 (inactive) |
| SLC7A6 (UniProt Q92536) | 0.006 (inactive) |
| SMAD9 (UniProt O15198) | 0.06 (inactive) |
| TJP2 isoform 7 (UniProt Q9UDY2) | 0.068 (inactive) |
| SLC30A7 (UniProt Q8NEW0) | 0.011 (inactive) |
| STOM (UniProt P27105) | 0.14 (inactive) |
| STAT5B (UniProt P51692) | 0.044 (inactive) |
| SPCS2 (UniProt Q15005) | -0.058 (inactive) |
| SMAP2 (UniProt Q8WU79) | 0.137 (inactive) |
| TIAL1 isoform 2 (UniProt Q01085) | 0.019 (inactive) |
| STAT6 (UniProt P42226) | 0.007 (inactive) |
| SLC6A6 (UniProt P31641) | 0.101 (inactive) |
| SRSF2 (UniProt Q01130) | 0.09 (inactive) |
